In the library only some 2.9% were active in any assay of this set; here they are far more common.
Shn3 3UTR inh: inhibitors of Schnurri-3 3'UTR reporter in osteoblasts | Clone20 osteoblast Shn3 3'UTR firefly luciferase, 24 h | inhibition, % at 12.5 µM | hit rate 0.52% among 360,000;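 active = mean inhibition of at least 75% with every replicate also reaching 75%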;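 note: 0% = median of neutral control wells and 100% = pilot-screen positive control compound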
KKLEB cytotox: counter-screen for CF NF-kB inhibitors: cytotoxicity; activity change (cytotoxicity), % at 5 µM; KKLEB CF airway cells viability, ATPlite luminescence, overnight; stronger effect = lower value; cells stimulated with P. aeruginosa culture filtrate; hit rate 0.36% among 360,000; AID 602141;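 active = corrected activity change at or below -50% at 5 µM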
LMP1 NFkB inh: reduces LMP1-driven NF-kappaB luciferase signal | LMP1-induced NF-kappaB luciferase reporter cells, luminescence | inhibition, % at 12.5 µM | hit rate 0.69% among 350,000 | AID 504558; in the data active = inhibition above about 41%;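 note: 0% = neutral control wells and 100% = reference inhibitor control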
CF NFkB block: inhibitors of cystic fibrosis induced NF-kB; hit rate 0.86% among 360,000; inhibition, % at 5 µM; AID 588850; KKLEB NF-kB-GFP reporter, PAF-induced, GFP fluorescence overnight;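 active = at least 50% inhibition at 5 µM, scaled per plate between neutral and stimulator controls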;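 note: PAF is a Pseudomonas aeruginosa culture filtrate used as stimulus; plate controls were PAF-stimulated DMSO wells for no effect and unstimulated DMSO wells for full effect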
Peg3 prom inh-1: inhibitors of Peg3 promoter. HeLa PEG-Prom luciferase reporter, luminescence, overnight. inhibition, % at 20 µM. hit rate 1.7% among 360,000;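 active = inhibition of at least 50% at 20 µM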
HIF-2a inh: inhibitors of HIF-2a | 786-0 RCC cells HIF-2a reporter, luciferase luminescence, overnight | inhibition, % at 18.8 µM | hit rate 0.72% among 360,000;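 active = inhibition of the luminescence signal of 40% or more relative to plate controls, in a single-dose primary screen at 18.75 µM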
Peg3 prom inh-2: confirmation of Peg3 promoter inhibitors; HeLa PEG-Prom luciferase reporter, luminescence, overnight; AID 602417; hit rate 84% among 1,300; inhibition, % at 20 µM; shares compounds with Peg3 prom inh-1;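 active = at 20 µM dose, 40% or more inhibition averaged across four replicates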
An asterisk follows results filed as active; x = no result shown; ! = not active in a repeat.

SMILES	Shn3 3UTR inh	KKLEB cytotox	LMP1 NFkB inh	CF NFkB block	Peg3 prom inh-1	HIF-2a inh	Peg3 prom inh-2
O=S(=O)(c1ccc(Cl)cc1)N1CCN(Cc2ccc(O)c3ncccc23)CC1	88*	-2	34	6	52*	8	56*
CN(N=Cc1ccccc1O)c1ccc2ccccc2n1	-40	-14	-20	1	-365	-54	x
COC(=O)c1ccc(C(=O)NC2CCCc3c2cnn3-c2ccccc2F)nc1 (stereo unspecified)	13	-2	-12	18	7	5	x
CCC1(c2ccccc2)NC(=O)N(CC(=O)Nc2cc(S(=O)(=O)N3CCCCCC3)ccc2OC)C1=O (stereo unspecified)	15	-1	2	1	54*	24	70*
O=C(Nc1ccc(-c2nc3ccccc3o2)cc1)c1ccc(N2CCOCC2)c([N+](=O)[O-])c1	91*	-51*	5	52*	51*	-82	48*
COc1ccc(N=CC2CCCCC2=O)c([N+](=O)[O-])c1 (stereo unspecified)	-19	-9	-17	-2	-233	-253	x
Cc1c([N+](=O)[O-])cc(N2C(=O)C=CC2=O)cc1[N+](=O)[O-]	21	-1	6	3	105*	21	98*
CC(=O)Nc1ccc(C(=O)N(C)C(C(=O)Nc2ccccc2)c2ccccn2)cc1 (stereo unspecified)	7	-5	-3	-14	8	13	x
COc1ccccc1C(C)NC(=O)CCOc1cccc(C)c1 (stereo unspecified)	9	3	0	1	3	9	x
O=[N+]([O-])c1ccc(O)c(Nc2ncnc3ccccc23)c1	-14	5	1	6	-65	-134	x
COc1ccc(/C=C2\SC(=S)N(CCCC(=O)NNC(=O)c3ccccc3O)C2=O)cc1	80	-1	31	6	71*	90*	72*
C[C@@H](C(=O)Nc1ccc2c(c1)OCO2)n1c(=O)[nH]c2ccccc2c1=O	-15	2	-3	-6	-24	-7	x
Cc1cccc2c1-c1sc(C(=O)NCCCN3CCCC(C)C3)cc1CO2 (stereo unspecified)	-4	-14	-4	9	76*	-10	99*
COc1cccc(/C=N/NC(=O)c2c(C)nc3ccc(Cl)cn23)c1O	90*	0	61*	-14	56*	2	71*
COc1cc(-c2cc(C(=O)Nc3cc(S(=O)(=O)N4CCOCC4)ccc3C)c3ccccc3n2)cc(OC)c1OC	17	-7	8	15	53*	13	53*
O=C(CN(c1cccc(C(F)(F)F)c1)S(=O)(=O)c1ccc(Cl)c([N+](=O)[O-])c1)NCc1ccccc1	22	-7	-5	-23	12	11	x
Cc1cc(N2CCCC2=O)ccc1S(=O)(=O)Nc1c(C)nn(C)c1C	65	2	12	-30	16	14	x
CCC(=O)NC(c1ccco1)c1cc(Br)c2cccnc2c1O (stereo unspecified)	38	19	x	-8	50	17	x
CCOc1cc(/C=N/Nc2cccc(C(=O)O)c2)ccc1OCC(=O)N1CCCCC1	-10	6	-12	3	-72	-14	x
CCN1CCc2c(sc(NC(=O)c3ccc(S(=O)(=O)N4CCOCC4)cc3)c2C(=O)OC)C1	17	1	-26	-23	76*	17	-20
CCOC(=O)C1=C(COCCN)NC(C)=C(C(=O)OC)C1c1ccccc1Cl (stereo unspecified)	-8	5	-4	16	69*!	6	89*
COc1cc(/C=C/C(=O)CC(=O)/C=C/c2ccc(O)c(OC)c2)ccc1O	-21	-2	-24	-20	64*	17	31
O=C1c2cccc(NCCNCCO)c2C(=O)c2cccc(NCCNCCO)c21	-29	13	10	-82	99*	78*	-2
COc1ccc(CN(C)C(=O)CNC(=O)c2sc3ccccc3c2Cl)c(OC)c1	-2	-2	15	-2	-11	-29	x
CC1C(=O)N(Cc2cn(CC3CCCCC3)nn2)CCS(=O)(=O)N1Cc1ccc(-c2ccccc2)cc1 (stereo unspecified)	20	5	-8	17	28	-13	x
SMILES	Shn3 3UTR inh	KKLEB cytotox	LMP1 NFkB inh	CF NFkB block	Peg3 prom inh-1	HIF-2a inh	Peg3 prom inh-2
O=C(NCc1ccccc1)c1ccc(N2CCC3(CC2)CC(c2ccccc2)=NO3)c([N+](=O)[O-])c1	46	-13	13	6	7	-1	x
CC(=O)COc1cc2c(-c3cc4ccccc4o3)cc(=O)oc2cc1C	8	2	-11	-193	56*	4	36
CCC1CCCCN1S(=O)(=O)c1ccc(C(=O)N(CCCN(C)C)c2nc3cc4c(cc3s2)OCO4)cc1 (stereo unspecified)	1	-23	-13	26	59*	-5	70*
O=C(CCCN1C(=O)/C(=C\c2cccc(Br)c2)SC1=S)Nc1ccc(C(=O)O)cc1	13	9	-3	28	-12	3	x
Cc1ccc2nc(/C(C#N)=C\c3cc(O)ccc3[N+](=O)[O-])[nH]c2c1	-16	5	0	1	15	3	x
COc1cc(NC(=O)COC(=O)C=C(C)C)c(C)cc1[N+](=O)[O-]	-17	-6	-1	-1	-11	-30	x
COc1cccc2sc(N(CCN(C)C)C(=O)/C=C/c3cccs3)nc12	-2	-20	1	36	13	23	x
COc1ccc2c(c1)SCC/C2=C\CN1C(=O)CCC1=O	32	-10	-4	12	12	18	x
CCOC(=O)c1ccc2ncc(C(=O)OCC)c(NCCN(C)C)c2c1	-35	-10	-12	-22	55*	0	55*
CC(=O)c1ccc(NC(=O)c2ccc([N+](=O)[O-])o2)cc1	-66	0	-36	11	31	20	x
CN(C)CCCNc1ncnc2oc(-c3ccccc3)c(-c3ccccc3)c12	22	-13	22	8	97*	-6	97*
CCOC(=O)c1[nH]c(C(=O)O)c(OC(=O)CC)c1C	5	3	1	-2	11	10	x
CC(=O)Nc1sc(C)c(C)c1C(=O)OCC(=O)N(CC(C)C)c1c(N)n(Cc2ccccc2)c(=O)[nH]c1=O	66	-96*	-249	83*	101*	18	55*
O=C(NCCc1ccccc1)c1ccc2c(c1)OCO2	22	-5	49*	11	58*	54*	52*
C[C@@H]1CCCCO[C@H](CN(C)C(=O)Cc2ccccc2)[C@H](C)CN([C@@H](C)CO)C(=O)c2cc(NC(=O)Nc3ccc(F)cc3)ccc2O1	-4	-5	4	0	9	7	x
CN(C)CCCN(C(=O)c1ccc(S(=O)(=O)N2CCCCCC2)cc1)c1nc2cc3c(cc2s1)OCO3	17	-7	-17	9	-10	-11	x
COc1cccc(/C=N/NC(=O)c2cccc([N+](=O)[O-])c2)c1OS(=O)(=O)c1ccccc1	14	-6	5	4	25	7	x
Nc1ncn([C@@H]2O[C@H](CO)[C@@H](O)[C@H]2O)c(=O)n1	-7	-14	-51	40	72*	-85	50*
CC1=NN(c2nc(-c3ccc(C)cc3)cs2)C(=O)C1N=Nc1ccc(C(N)=O)cc1 (stereo unspecified)	66	-66*	13	76*	102*	7	30
COc1cc(/C=C/C(=O)OCC(=O)NC(=O)NC(C)C)cc(S(=O)(=O)N2CCc3ccccc32)c1OC	-1	1	0	1	36	9	x

Screening results as filed in PubChem BioAssay.
